The structures appear in SMILES notation. Calls of active or inactive are those of the source.

One test addresses Albumin (Bos taurus) (UniProt P02769). Nature of the test: bovine serum albumin binders on microarray, profiling panel, artefact control for SMM control protein annotation, biochemical, small-molecule microarray, Alexa647 label, 635/667 nm fluorescence (AID 1118).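 Note: score merges 667 nm emission intensity and signal-to-noise per printed compound spot.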 To be noted: BSA-A647 binding, fluorescence 635 nm, higher = more signal.
Test [1] is described as follows: small-molecule microarray binders of probe aXIP, primary screen, biochemical, NeuroSMM set, 635/667 nm fluorescence (AID 1119).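 Note: probe is the protein aXip251-270 applied at 1 µg/mL to compound-printed slides; binding of probe to printed compounds measured as 667 nm fluorescence plus signal to noise.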 To be noted: higher = more signal, called active from +8 up or from −8 down.
Test [2] can be described thus: small-molecule binders of probe aNOTCH3, primary screen, biochemical, small-molecule microarray, 635/667 nm fluorescence (AID 1120).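 Note: probe is a biotin-tagged antibody raised against NOTCH3 rather than NOTCH3 protein; score merges spot fluorescence near 667 nm with spot signal to noise.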 The settings on record: higher = more signal.
Test [3] in a line: small-molecule binders of probe aNOTCH2, primary screen, biochemical, small-molecule microarray, 635/667 nm fluorescence (AID 1121).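 Note: score merges feature fluorescence read at 667 nm with its signal to noise.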 The settings on record: higher = more signal.
The target in test [4] is Carbonic anhydrase 2 (Homo sapiens) (UniProt P00918). Nature of the test: CAII small-molecule binders, profiling panel, biochemical, small-molecule microarray, Alexa647-labelled CAII (AID 1122). To be noted: CAII-A647 binding fluorescence, higher = more signal.
Test [5] in a line: COS7 lysate on small-molecule microarray, probe aHis, 635 nm (AID 1123).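 Note: z-score combines 667nm fluorescence intensity with signal-to-noise per printed compound spot.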 The settings on record: COS7 cell lysate, fluorescence, higher = more signal.
Test [6] is described as follows: compound binding in COS7 lysate, probe aLAP1, primary screen, cell lysate, small-molecule microarray (AID 1124).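 Note: lysate comes from COS7 cells expressing LAP1 and is applied at 0.3 µg/mL; score merges spot fluorescence near 667 nm with signal-to-noise over triplicate slides.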 The settings on record: probe aLAP1, fluorescence, higher = more signal.
The test system of another test is Sam68 (KHDRBS1). Nature of the test: Sam68 small-molecule binders, primary screen, biochemical, small-molecule microarray, 635 nm fluorescence (AID 1125).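 Note: score merges 667 nm channel intensity with signal to noise over triplicate slides.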 To be noted: small-molecule microarray binding, higher = more signal.
The test system of test [7] is Chordin-like protein 2 (CHRDL2). Nature of the test: CHRDL2 small-molecule binders, primary screen, biochemical, small-molecule microarray, 635 nm fluorescence (AID 1126).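 Note: printed compound slides probed with Chrdl2 protein at 4 µg/mL for 1 h at 4 C; score merges 667 nm emission intensity with signal to noise over three replicate slides.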 The settings on record: small-molecule microarray binding, fluorescence 635 nm; higher = more signal.
Test [8] concerns the target Concanavalin-A (Canavalia ensiformis) (UniProt P02866). Nature of the test: ConA small-molecule binders, primary screen, artefact control for SMM control protein annotation, biochemical, small-molecule microarray, Alexa647 label, 635 nm (AID 1127).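 Note: z combines 667 nm emission intensity with signal-to-noise across three replicate slides.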 To be noted: ConA-A647 binding fluorescence, higher = more signal.
Test [9] in a line: anti-His antibody binders, primary screen, artefact control for SMM control protein annotation, biochemical, small-molecule microarray, 635 nm fluorescence (AID 1128).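 Note: score merges feature fluorescence with signal-to-noise for each printed compound spot.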 To be noted: anti-His Alexa647 antibody binding, higher = more signal.
Test [10] concerns Human papillomavirus type 1a E7 protein (residues 1-88). Nature of the test: HPV1a E7 small-molecule binders, primary screen, biochemical, small-molecule microarray, residues 1-88, 635 nm (AID 1129). The settings on record: small-molecule microarray binding, fluorescence 635 nm; higher = more signal.
In test [11] the target is Focal adhesion kinase 1 (Homo sapiens) (UniProt Q05397). Nature of the test: small-molecule microarray binders of FAK, primary screen, biochemical, 635/667 nm fluorescence, BSA, DTT (AID 1130).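 Note: composite of spot emission at 667 nm and signal to noise over triplicate slides.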 To be noted: PTK2 binding, 635 nm fluorescence, higher = more signal.
Test [12] deals with Fibrinogen (Alexa647-labelled). Nature of the test: fibrinogen binders on compound microarrays, profiling panel, artefact control for SMM control-protein annotation, biochemical, small-molecule microarray, 635/667 nm fluorescence (AID 1131).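 Note: z-score merges 667 nm fluorescence with per-spot signal-to-noise over triplicate slides.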 The settings on record: fibrinogen-A647 binding fluorescence, higher = more signal.
In test [13] the target is Follistatin (Homo sapiens) (UniProt P19883). Nature of the test: follistatin binders on small-molecule microarrays, primary screen, biochemical, small-molecule microarray, 635/667 nm fluorescence (AID 1132). To be noted: FST binding, 635 nm fluorescence, higher = more signal.
The target in test [14] is Fibroblast growth factor 2 (Homo sapiens) (UniProt P09038). Nature of the test: FGF2 binders on small-molecule microarrays, primary screen, biochemical, small-molecule microarray, 635/667 nm fluorescence (AID 1133). To be noted: small-molecule microarray binding, FGF2, fluorescence 635/667; higher = more signal.
The nature of test [15]: mitochondrial membrane potential change in A549 cells, profiling panel, cell-based, JC-1 fluorescence, basal, 24 h, 100 nL (AID 1138).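 Note: A549 lung adenocarcinoma cells under basal conditions with no added stimulus; test concentration not given here.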 The settings on record: higher = more signal.
The next test deals with Lefty1. Nature of the test: Lefty1 binders on small-molecule microarrays, primary screen, biochemical, small-molecule microarray, 635/667 nm fluorescence (AID 1139). The settings on record: small-molecule microarray binding, fluorescence 635/667; higher = more signal.
The test system of test [16] is wheat germ agglutinin (Triticum aestivum), Alexa647-labelled. Nature of the test: wheat germ agglutinin binders on compound microarrays, profiling panel, artefact control for SMM control-protein annotation, biochemical, small-molecule microarray, 635/667 nm fluorescence (AID 1140).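 Note: score merges 667 nm feature emission with signal to noise over triplicate slides.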 The settings on record: WGA-A647 binding, 635 nm fluorescence, higher = more signal.
Test [17] has as its target Luciferin 4-monooxygenase (Photinus pyralis) (UniProt P08659). Nature of the test: firefly luciferase enzyme inhibitors, primary screen, biochemical, luminescence, purified enzyme, 2006 set (AID 1141).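 Note: cell-free assay with purified firefly luciferase at 100 ng per well in PBS; test concentration not given here.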 To be noted: SteadyGlo luminescence, 30 min, higher = more signal, called active from +8 up or from −8 down.

Chain of Albumin (Bos taurus) (P02769 whole entry, looked up): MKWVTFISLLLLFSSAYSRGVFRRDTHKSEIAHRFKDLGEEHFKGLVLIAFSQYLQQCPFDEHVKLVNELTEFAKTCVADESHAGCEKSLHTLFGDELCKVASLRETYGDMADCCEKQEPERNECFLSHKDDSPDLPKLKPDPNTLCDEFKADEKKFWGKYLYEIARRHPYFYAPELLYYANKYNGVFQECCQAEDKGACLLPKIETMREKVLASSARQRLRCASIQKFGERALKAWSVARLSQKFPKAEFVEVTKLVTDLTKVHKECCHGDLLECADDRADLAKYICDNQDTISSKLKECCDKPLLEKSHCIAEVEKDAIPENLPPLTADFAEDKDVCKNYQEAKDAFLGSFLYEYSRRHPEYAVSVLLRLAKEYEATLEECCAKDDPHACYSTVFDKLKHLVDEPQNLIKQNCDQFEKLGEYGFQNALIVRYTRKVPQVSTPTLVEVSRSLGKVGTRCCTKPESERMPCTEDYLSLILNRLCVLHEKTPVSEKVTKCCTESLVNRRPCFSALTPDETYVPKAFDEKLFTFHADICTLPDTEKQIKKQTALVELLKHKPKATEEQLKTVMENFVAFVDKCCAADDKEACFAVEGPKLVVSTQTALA
Chain of Focal adhesion kinase 1 (Homo sapiens) (Q05397 whole entry, looked up): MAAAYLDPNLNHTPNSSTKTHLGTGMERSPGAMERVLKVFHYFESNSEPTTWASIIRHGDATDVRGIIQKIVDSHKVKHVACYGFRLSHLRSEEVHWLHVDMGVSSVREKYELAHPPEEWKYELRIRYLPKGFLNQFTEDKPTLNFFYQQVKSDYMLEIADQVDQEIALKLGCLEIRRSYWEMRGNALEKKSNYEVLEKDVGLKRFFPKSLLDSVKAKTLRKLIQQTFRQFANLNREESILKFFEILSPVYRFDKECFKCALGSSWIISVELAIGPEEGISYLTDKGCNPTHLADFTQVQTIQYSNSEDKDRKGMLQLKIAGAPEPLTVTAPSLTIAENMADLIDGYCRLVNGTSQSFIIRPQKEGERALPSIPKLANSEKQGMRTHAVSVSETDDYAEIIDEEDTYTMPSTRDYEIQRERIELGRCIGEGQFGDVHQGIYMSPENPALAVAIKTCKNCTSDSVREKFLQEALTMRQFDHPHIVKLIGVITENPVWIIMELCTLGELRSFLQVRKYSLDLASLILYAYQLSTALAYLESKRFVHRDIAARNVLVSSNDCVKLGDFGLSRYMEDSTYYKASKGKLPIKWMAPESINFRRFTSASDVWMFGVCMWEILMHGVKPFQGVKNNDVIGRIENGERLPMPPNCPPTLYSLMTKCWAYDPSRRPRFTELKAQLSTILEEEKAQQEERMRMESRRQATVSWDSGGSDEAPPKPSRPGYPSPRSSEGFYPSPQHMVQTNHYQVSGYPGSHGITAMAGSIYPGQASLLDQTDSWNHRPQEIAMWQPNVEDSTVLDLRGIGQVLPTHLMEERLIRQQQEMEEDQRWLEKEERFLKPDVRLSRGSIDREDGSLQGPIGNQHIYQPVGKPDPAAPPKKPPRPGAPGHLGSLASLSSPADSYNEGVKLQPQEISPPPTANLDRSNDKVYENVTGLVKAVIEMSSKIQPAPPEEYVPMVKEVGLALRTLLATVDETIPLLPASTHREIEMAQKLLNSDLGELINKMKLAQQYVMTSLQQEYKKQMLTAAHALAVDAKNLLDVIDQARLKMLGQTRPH
Chain of Luciferin 4-monooxygenase (Photinus pyralis) (P08659 whole entry, looked up): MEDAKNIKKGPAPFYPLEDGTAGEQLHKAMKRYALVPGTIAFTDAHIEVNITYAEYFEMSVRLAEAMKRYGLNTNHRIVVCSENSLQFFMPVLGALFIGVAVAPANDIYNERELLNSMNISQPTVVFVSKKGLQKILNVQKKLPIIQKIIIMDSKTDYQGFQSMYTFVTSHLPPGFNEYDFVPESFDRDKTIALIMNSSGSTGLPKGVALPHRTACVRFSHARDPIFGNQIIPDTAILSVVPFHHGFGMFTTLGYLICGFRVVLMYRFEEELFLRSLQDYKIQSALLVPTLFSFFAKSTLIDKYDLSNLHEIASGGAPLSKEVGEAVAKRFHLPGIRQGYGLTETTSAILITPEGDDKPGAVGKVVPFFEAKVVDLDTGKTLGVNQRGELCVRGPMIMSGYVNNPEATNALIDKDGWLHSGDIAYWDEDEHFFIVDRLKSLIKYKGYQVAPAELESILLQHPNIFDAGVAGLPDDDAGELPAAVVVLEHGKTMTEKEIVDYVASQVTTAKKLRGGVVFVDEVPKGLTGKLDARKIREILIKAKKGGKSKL
Chain of Follistatin (Homo sapiens) (P19883 whole entry, looked up): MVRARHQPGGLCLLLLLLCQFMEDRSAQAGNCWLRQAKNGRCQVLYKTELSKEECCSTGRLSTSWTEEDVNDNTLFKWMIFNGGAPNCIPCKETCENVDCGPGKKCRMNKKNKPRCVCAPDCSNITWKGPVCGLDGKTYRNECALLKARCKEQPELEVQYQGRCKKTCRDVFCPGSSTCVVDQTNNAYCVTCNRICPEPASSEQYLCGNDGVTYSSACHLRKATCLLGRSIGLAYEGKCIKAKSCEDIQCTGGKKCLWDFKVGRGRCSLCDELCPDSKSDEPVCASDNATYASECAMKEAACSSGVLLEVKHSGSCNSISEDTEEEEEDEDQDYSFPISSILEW
Chain of Fibroblast growth factor 2 (Homo sapiens) (P09038 whole entry, looked up): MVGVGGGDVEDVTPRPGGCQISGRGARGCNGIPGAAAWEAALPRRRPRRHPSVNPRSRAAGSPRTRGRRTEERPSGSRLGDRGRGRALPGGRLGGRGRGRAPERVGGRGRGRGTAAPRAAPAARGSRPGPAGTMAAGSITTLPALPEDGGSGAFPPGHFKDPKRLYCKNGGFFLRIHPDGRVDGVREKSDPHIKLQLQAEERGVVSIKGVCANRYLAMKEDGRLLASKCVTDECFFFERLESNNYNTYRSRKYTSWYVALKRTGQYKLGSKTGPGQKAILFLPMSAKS
Chain of Concanavalin-A (Canavalia ensiformis) (P02866 whole entry, looked up): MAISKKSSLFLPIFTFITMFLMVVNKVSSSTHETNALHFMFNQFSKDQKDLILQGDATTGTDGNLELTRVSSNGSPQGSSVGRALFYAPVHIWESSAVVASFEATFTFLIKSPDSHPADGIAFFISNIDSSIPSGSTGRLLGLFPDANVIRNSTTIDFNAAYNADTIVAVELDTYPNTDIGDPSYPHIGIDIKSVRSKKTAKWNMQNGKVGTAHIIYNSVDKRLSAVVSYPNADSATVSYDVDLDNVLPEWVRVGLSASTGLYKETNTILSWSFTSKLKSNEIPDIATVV

For the molecule `COc1ccc([Si](C)(C)[C@@H]2[C@@H](CCn3cc([C@H](O)c4ccccc4)nn3)O[C@]3(C(=O)N(Cc4ccc(N5CCC5=O)cc4)c4ccccc43)[C@H]2C)cc1`, the composite z-score was 0.0006 with Albumin (Bos taurus); -0.505 in [2]; -0.0849 in [3]; -0.266 in [4]; 0.121 in test [5]; -0.426 in test [6]. Moreover, the composite z-score in the test on Sam68 (KHDRBS1) is -0.323; in test [7], -0.0871; in test [8] it was 0.469; in test [9], 0.174; in test [10] it was -0.304; in test [11], -0.0467. In addition, the composite z-score in test [12] is -0.926; in [13] it was 1.31; in test [14], 0.749; in the test with Lefty1, 1.05; in test [16], 0.118. Moreover, the composite Z-score in test [1] is 0.811 (inactive). In addition, the z-score in [15] is 1.87; in test [17], -0.325 (inactive).

With `CCOC(=O)C[C@H]1[C@H](OC(=O)c2ccccc2-c2ccccc2)[C@@H](NC(=O)C2CCCCC2)c2cc(OCCCO)ccc2N1C(=O)Cc1ccc(OC)cc1`, the composite z-score with Albumin (Bos taurus) was 0.0179; in test [2], -0.046; in test [3], -0.122; in test [4], 0.0935; in test [5], 0.0644; in test [6] it was 0.0035. Also, the composite z-score with Sam68 (KHDRBS1) is -0.0019; in test [7], -0.292; in [8] it was 0.0384; in test [9] it was 0.0271; in test [10], -0.525; in test [11] it was 0.559. For the same molecule, the composite z-score is -0.873 in test [12]; -0.211 in test [13]; -0.377 in test [14]; 0.442 with Lefty1; 0.752 in test [16]. Besides, the composite Z-score in [1] is -0.483 (inactive). Besides, the z-score in test [15] is 1.58; in test [17], 0.0079 (inactive).

For the molecule `COCCOC(=O)N1C(=O)[C@@]2(c3cc(C#CC4=CCCCC4)ccc31)[C@H](c1ccccc1OCCO)N1[C@H](c3ccccc3)[C@H](c3ccccc3)OC(=O)[C@H]1[C@@H]2C(=O)N1CCCCCCC1`, the composite z-score was -0.0107 in the test with Albumin (Bos taurus); -0.582 in test [2]; -0.26 in test [3]; 0.592 in [4]; 2.23 in test [5]; 0.22 in test [6]. Also, the composite z-score in the test on Sam68 (KHDRBS1) came to 1.34; in test [7], 0.323; in test [8] it was 0.592; in [9] it was 0.778; in [10], 1.22; in [11], 0.724. Also, the composite z-score in test [12] was 0.767; in test [13] it was 1.24; in test [14], 1.14; with Lefty1, 0.277; in test [16], 0.405. For the same molecule, the composite Z-score in [1] is 0.181 (inactive). Besides, the z-score in [15] was -0.433; in [17], -0.22 (inactive).

With `C=C(COC)/C(=C/C[C@H](OC(=O)c1ccncc1)c1ccccc1OCCO)c1cnc2ccccc2c1`, the composite z-score is 0.609 with Albumin (Bos taurus); 0.0964 in test [2]; -0.102 in [3]; 0.881 in [4]; 2.07 in test [5]; 0.118 in test [6]. In addition, the composite z-score with Sam68 (KHDRBS1) came to 1.29; in [7], 0.951; in [8], 1.03; in [9] it was 0.717; in test [10], 1.23; in test [11] it was 0.241. Besides, the composite z-score in [12] is 1.01; in [13] it was 1.4; in test [14], 1.35; in the test with Lefty1, 1.5; in [16] it was 1.04. For the same molecule, in test [1], the composite Z-score is 0.431 (inactive). Besides, the z-score in test [15] is 0.662; in [17], -0.212 (inactive).

For `O=C1O[C@H](c2ccccc2)[C@H](c2ccccc2)N2[C@H]1[C@@H](C(=O)Nc1nc3ccccc3s1)[C@]1(C(=O)Nc3ccc(C#CCCO)cc31)[C@H]2c1ccc(O)cc1`, the composite z-score was 0.497 in the test with Albumin (Bos taurus); 0.199 in [2]; -0.156 in test [3]; 0.5 in test [4]; 1.75 in [5]; 0.278 in [6]. The composite z-score came to 1.02 with Sam68 (KHDRBS1); 0.172 in test [7]; 1.16 in test [8]; 0.917 in [9]; 1.18 in test [10]; 0.306 in test [11]. The composite z-score in [12] is 0.982; in [13], 1.26; in test [14], 0.585; in the test on Lefty1 it was 1.23; in test [16] it was 1.1. The composite Z-score in test [1] was -0.0959 (inactive). For the same molecule, the figures for the z-score in test [15] and in test [17] were -2.34 and 0.198 (inactive), respectively.

`CCOc1cc(C(O)C2C=CC3C(=O)N(c4ccccc4)C(=O)C3N2Nc2ccc(C#N)cc2)ccc1O` (stereo not given): the composite z-score with Albumin (Bos taurus) is 0.876; in test [2], 0.0638; in [3], -0.171; in test [4], 0.877; in [5] it was 0.825; in [6] it was 0.876. The composite z-score in the test with Sam68 (KHDRBS1) was -0.0645; in [7], -0.879; in test [8], 1.03; in test [9] it was 1.29; in test [10], 0.161; in [11], 0.471. Also, the composite z-score in [12] is 0.961; in [13], 0.765; in test [14], -0.667; with Lefty1, 0.113; in test [16], 0.961. In addition, the composite Z-score in test [1] was 0.793 (inactive). Further, the z-score in test [15] is -0.00105; in test [17] it was -0.519 (inactive).

For the origin of these results see PubChem BioAssay.
